This is a sample that favours compounds with a hit; in the whole collection about 3.4% have one here.
PAFAH1B3 FP inh – PAFAH1B3 (human) inhibition. recombinant PAFAH1B3, FP-rhodamine probe, fluorescence polarization. inhibition, % at 3.39 µM. actives 0.28% (n = 340,000);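 active means inhibition above the screen-wide average of all tested compounds plus 3 SD, cut at about 25% in these data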;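 further: 0% = enzyme with DMSO only and 100% = wells lacking PAFAH1B3 protein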
pPAFAH FP inh – pPAFAH (human) enzyme inhibition. Q13093. recombinant pPAFAH, FP-rhodamine probe fluorescence polarization. inhibition, % at 3.39 µM. actives 1.5% (n = 330,000);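 active means inhibition above the mean inhibition across the screen plus 3 SD, cut at about 25% in these data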;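 further: inhibitors block binding of the rhodamine activity-based probe so polarization drops; 0% = enzyme with DMSO and 100% = wells lacking pPAFAH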
Target sequence (Q13093 whole entry, looked up): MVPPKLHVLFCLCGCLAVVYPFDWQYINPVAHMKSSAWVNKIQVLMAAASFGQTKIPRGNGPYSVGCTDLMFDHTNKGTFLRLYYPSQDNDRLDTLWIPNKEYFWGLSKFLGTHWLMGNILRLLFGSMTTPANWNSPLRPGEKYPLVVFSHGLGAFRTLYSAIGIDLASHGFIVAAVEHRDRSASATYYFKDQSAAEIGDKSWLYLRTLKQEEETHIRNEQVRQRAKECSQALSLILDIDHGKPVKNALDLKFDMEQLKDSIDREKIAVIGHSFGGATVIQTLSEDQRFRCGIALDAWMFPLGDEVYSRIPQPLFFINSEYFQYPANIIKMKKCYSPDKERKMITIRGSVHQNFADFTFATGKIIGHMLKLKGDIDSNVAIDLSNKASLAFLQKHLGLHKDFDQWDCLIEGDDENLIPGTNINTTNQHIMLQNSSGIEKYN
PAFAH2 FP inh – PAFAH2 (human) inhibition | Q99487 | recombinant PAFAH2, FP-rhodamine activity probe, fluorescence polarization | inhibition, % at 3.39 µM | actives 0.99% (n = 340,000);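 active means inhibition above the mean over all tested compounds plus 3 SD, cut at about 30% in these data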;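 further: inhibitors block probe labeling of enzyme so polarization drops; 0% = enzyme with DMSO and 100% = wells lacking PAFAH2 protein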
PP1 inh – blocks human PP1-alpha phosphatase, a PP5 counter-screen; actives 0.9% (n = 320,000); P62136; inhibition, % at 6.7 µM; purified PP1alpha, OMFP fluorescence; AID 2235;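 active means inhibition above the mean inhibition of all tested compounds plus 3 SD, computed separately for each screening campaign, cut at about 15% in these data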
PAFAH1B2 FP inh – inhibitors of human PAFAH1B2; AID 492953; actives 1.2% (n = 340,000); P68402; inhibition, % at 3.39 µM; recombinant PAFAH1B2, FP-rhodamine activity probe, fluorescence polarization;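 active means inhibition above the mean of all tested compounds plus 3 SD, cut at about 24% in these data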;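 further: 0% = enzyme with DMSO and 100% = wells lacking PAFAH1B2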
PP5 inh – inhibitors of human protein phosphatase 5 (PP5) | P53041 | purified PP5c, OMFP substrate fluorescence | inhibition, % at 6.7 µM | actives 0.18% (n = 320,000);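 active means inhibition above the campaign's mean inhibition across all tested compounds plus 3 SD, cut at about 9.5% in these data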;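 further: 0% = DMSO only and 100% = 100 µM cantharidin control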
pPAFAH confirm – confirmation of human plasma PAF acetylhydrolase (pPAFAH) inhibitors. shares compounds with pPAFAH FP inh. recombinant pPAFAH, FP-Rh probe fluorescence polarization. inhibition, % at 3.39 µM. actives 72% (n = 2,300). AID 463230;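 active means mean inhibition of the triplicate above the hit cutoff set for the earlier primary screen, cut at about 25% in these data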;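 further: 0% = enzyme with DMSO and 100% = wells lacking pPAFAH enzyme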
* hit, by the source's call; x = not tested or not shown.

SMILES	PAFAH1B3 FP inh	pPAFAH FP inh	PAFAH2 FP inh	PP1 inh	PAFAH1B2 FP inh	PP5 inh	pPAFAH confirm
O=C(COC(=O)CCSc1ccccc1)Nc1ccc(F)cc1Cl	4	15	8	-5	11	3	x
Cc1ccc(SCc2cc(=O)c3c(=O)n(-c4ccccc4)[nH]c3[nH]2)cc1	14	46*	25	2	25*	0	21
CN(C(=O)CC1C(=O)NCCN1Cc1ccc(F)c(F)c1)C1CCOCC1 (stereo not drawn)	-1	59*	3	-4	2	2	2
O=C(NCCCO)/C(=C\c1ccco1)NC(=O)c1ccco1	2	2	-3	-2	2	-1	x
CC(=O)N1CCN(c2ccc(NCc3ccc(-c4ccc(Br)cc4)o3)cc2)CC1	12	41*	8	x	7	x	26*
CC1=C(C(=O)Nc2ccccc2)C(c2ccccc2)N2C(=O)CSC2=N1 (stereo not drawn)	5	1	-11	-1	1	3	x
O=C(CC1Nc2cccc3cccc(c23)NC1=O)Nc1ccccc1 (stereo not drawn)	18	52*	58*	1	4	1	12
O=C(NCCCN1CCOCC1)c1cc2nc(-c3ccco3)cc(C(F)(F)F)n2n1	0	0	-2	-2	2	0	x
O=C1NC(=Nc2ccccc2)S/C1=C\C=C\c1ccco1	13	60*	30	8	3	-2	38*
CCCC(=Nc1ccccc1)C1=C(O)C(C(=O)OC)C(C)(C)CC1=O (stereo not drawn)	1	2	0	-2	1	2	x
N#CC1=C(S)N(c2ccccc2)C(c2ccco2)NC1=O (stereo not drawn)	10	4	8	0	2	-1	x
CC(=O)Nc1ccc(-c2ccc3nnc(C)n3n2)cc1	0	1	-1	-1	5	-2	x
CCOC(=O)Cc1csc(SCC(=O)Nc2nccs2)n1	5	2	0	-4	7	-2	x
CC(=O)c1ccc(NC(=O)CSc2nnc(-c3ccco3)c(-c3ccco3)n2)cc1	17	46*	27	3	2	2	15
Nc1nc(SCc2ccccc2)n[nH]1	-4	47*	0	-1	2	1	1
Nc1cccc2c(=O)c3ccccc3[nH]c12	13	41*	-1	16*	2	2	10
Cc1ncc([N+](=O)[O-])n1CCN1C(=O)c2ccccc2C1=O	2	1	2	1	0	-1	x
Cc1ccc2c(c1)c1ccc3c(c1n2C)C(=O)C=CC3=O	25	x	17	x	13	x	x
O=c1cc(-c2ccc(O)cc2)oc2c(O)c(O)c(O)c(O)c12	52*	37*	69*	-5	26*	2	72*
CCNc1ccc(Br)cc(C(=O)/C=C/c2ccccc2Cl)c1=O	9	46*	36*	7	3	-1	28*
Clc1cccc(Oc2cnns2)c1Cl	-1	4	-1	1	1	1	x
CC(NC(=O)CCC(=O)c1ccc(F)cc1)C1CC2CCC1C2 (stereo not drawn)	6	3	16	-5	6	1	x
N#C/C(=C(/O)c1ccc2c(c1)OCO2)c1nc2cc(C(F)(F)F)ccc2s1	11	38*	19	1	89*	4	60*
CN(CC(=O)Nc1ccc(Cl)cc1)C(=O)c1ccc(-n2cncn2)c([N+](=O)[O-])c1	-7	71*	3	-3	4	1	0
O=C(CCCCCN1C(=O)c2cccc3cccc(c23)C1=O)NCc1cccnc1	x	49*	x	-3	x	0	3
SMILES	PAFAH1B3 FP inh	pPAFAH FP inh	PAFAH2 FP inh	PP1 inh	PAFAH1B2 FP inh	PP5 inh	pPAFAH confirm
O=C(OCc1cc(=O)n2ccsc2n1)c1ccccc1NCCO	4	74*	4	x	4	x	4
CCc1ccc(CNC(=O)Cc2ccc(NC(=O)C3=C(C)OCCS3)cc2)cc1	1	36*	10	1	3	4	20
CCOC(=O)Cc1csc(SCC(=O)Nc2sc3c(c2C(N)=O)CCC3)n1	20	37*	19	-4	7	1	19
O=C(C[n+]1cc(Br)cc(Br)c1)c1ccc(-c2ccccc2)cc1	15	17	-5	6	2	2	x
COc1ccc(-c2coc3c(C)c4oc(=O)c(CC(=O)O)c(C)c4cc23)cc1	5	x	4	x	7	x	x
S=c1[nH]nc(-c2ccc(Br)cc2)n1Cc1ccccc1	14	0	6	-2	22	-1	x
CN(C(=O)CSc1nc(O)cc(=O)n1C1CCCC1)c1ccccc1	8	48*	-9	8	4	-1	8
Cc1cc(/C=C2/C(=O)NN(c3ccccc3)C2=O)c(C)n1-c1cccc(O)c1	7	19	15	4	16	3	x
CCCCCCc1c(C)c2ccc(OCC(=O)N[C@@H](Cc3ccccc3)C(=O)O)cc2oc1=O	7	38*	16	1	13	5	21
Cc1ccc(C)n1Cc1ccc(C(=O)O)cc1	4	47*	22	18*	8	2	62*
Cc1cccc(OCCc2c(C)[nH]c(=S)[nH]c2=O)c1	8	4	1	2	2	-1	x
C/C(=N\NC(=O)c1ccc(-c2ccccc2)cc1)C1C(=O)c2ccccc2C1=O	20	53*	20	11	29*	1	67*
CCSc1nnc(NC(=O)CSc2sc3c(O)cc(=O)[nH]c3c2C#N)s1	17	39*	50*	5	29*	1	35*
COc1ccccc1/C=C/C=N/NC(=O)c1ccc(=O)n(C)c1	1	5	-3	-5	4	1	x
Nc1nc(-c2ccco2)c(-c2ccco2)s1	12	37*	7	3	-2	0	10
COc1cc(/C=C/C(=O)OCC(=O)NC(=O)NCc2ccco2)ccc1OC(F)F	8	6	3	x	2	x	x
COc1cc(/C=C(\C#N)C(=O)c2ccc(O)c(O)c2)cc(I)c1O	-11	79*	67*	3	86*	0	71*
CC(=O)Nc1nc(C)c(-c2csc(Nc3cccc(C(C)=O)c3)n2)s1	11	38*	11	-3	10	1	37*

Assay outcomes as filed in PubChem.
